Data taken from PubChem BioAssay (NCATS).
Results filed as inconclusive are left out. Calls of active or inactive are those of the source. The call rests on the fitted dose curve; in most records, active means well fitted inhibition curve with a large enough effect; inconclusive means small, poorly fitted or top-dose-only effect; inactive means flat fitted curve, though single readings scatter.

What was measured:
Assay in all cases: qHTS profiling for inhibitors of Plasmodium falciparum proliferation (AID 504749); further: nearly all actives have a fitted effect of over 60% in size
Conditions in all cases: P. falciparum in erythrocytes, SYBR Green DNA, 72 h; series mostly up to 28.7 µM
CP262 = test system: CP262
In short: (§1)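 Parasite proliferation within erythrocytes, 72 h exposure. Endpoint: SYBR Green I fluorescence after overnight lysis at room temperature. Controls: 0.29 uM artemisinin, DMSO.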

CP265 = test system: CP265
In short: as §1

CP266 = test system: CP266
In short: as §1

CP268 = test system: CP268
In short: as §1

CP269 = test system: CP269
In short: as §1

CP286 = test system: CP286
In short: as §1

CP291 = test system: CP291
In short: as §1

CP297 = test system: CP297
In short: as §1

CP305 = test system: CP305
In short: as §1

CP315 = test system: CP315
In short: as §1

CP325 = test system: CP325
In short: as §1

CP329 = test system: CP329
In short: as §1

CP335 = test system: CP335
In short: as §1

DIV14 = test system: DIV14
In short: as §1

DIV17 = test system: DIV17
In short: as §1

DIV30 = test system: DIV30
In short: as §1

Dd2 = test system: Dd2
In short: as §1

ECU = test system: ECU
In short: as §1

FAB9 = test system: FAB9
In short: as §1

GB4 = test system: GB4
In short: as §1

HB3 = test system: HB3
In short: as §1

ICS = test system: ICS
In short: as §1

JCK = test system: JCK
In short: as §1

N140 = test system: N140
In short: as §1

P93_24 = test system: P93_24
In short: as §1

P94_40 = test system: P94_40
In short: as §1

PAD = test system: PAD
In short: as §1

PC15 = test system: PC15
In short: as §1

PC26 = test system: PC26
In short: as §1

PC49 = test system: PC49
In short: as §1

SC27B = test system: SC27B
In short: as §1

TAB109 = test system: TAB109
In short: as §1

TAB113 = test system: TAB113
In short: as §1

TAB165 = test system: TAB165
In short: as §1

Measured: Potency

CN1[C@@H]2CC(OC(=O)[C@@H](CO)c3ccccc3)C[C@@H]1[C@H]1O[C@H]12 (some centres undefined)
inactive: all assays above
